# LYPLA2 inh: blocks human lysophospholipase 2, a PME1 counter-screen | O95372 | inhibition, % at 5.9 µM | recombinant LYPLA2, FP-Rh probe fluorescence polarization | 320,000 tested, 0.38% active;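 active means inhibition above the screen-wide mean plus 3 SD, limit set per campaign, cut at about 26% in these data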;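 further: 0% = LYPLA2 with DMSO and 100% = wells lacking LYPLA2 enzyme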
# Target sequence (O95372 whole entry, looked up): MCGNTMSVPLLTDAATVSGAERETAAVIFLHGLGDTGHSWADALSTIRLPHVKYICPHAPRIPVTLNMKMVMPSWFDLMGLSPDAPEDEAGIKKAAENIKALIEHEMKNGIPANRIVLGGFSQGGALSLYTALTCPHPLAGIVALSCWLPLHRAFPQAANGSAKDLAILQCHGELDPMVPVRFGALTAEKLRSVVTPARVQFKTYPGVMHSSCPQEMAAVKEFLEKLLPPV
# LYPLA1 counter: blocks human lysophospholipase 1, a PME1 counter-screen. AID 2174. recombinant LYPLA1, FP-Rh probe fluorescence polarization. 320,000 tested, 0.16% active. inhibition, % at 5.9 µM. O75608;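 active means inhibition above the mean of all tested compounds plus 3 SD, set per campaign, cut at about 14% in these data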;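 further: inhibitors block serine hydrolase probe labeling of LYPLA1 so polarization falls; 0% = enzyme with DMSO and 100% = wells lacking LYPLA1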
# PAD4 FP inh: inhibitors of human PAD4. Q9UM07. recombinant PAD4, RCA probe fluorescence polarization. inhibition, % at 6.36 µM. 330,000 tested, 0.41% active. AID 485272;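 active means percent inhibition above a cutoff equal to the mean of all tested compounds plus 3 SD, cut at about 15% in these data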;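 further: 0% = PAD4 with RCA probe and DMSO and 100% = probe without PAD4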
# GSTO1 inh: counter-screen for RBBP9 inhibitors: inhibitors of human GSTO1. inhibition, % at 5.96 µM. P78417. 300,000 tested, 1.1% active. AID 1974. recombinant GSTO1, activity-based probe fluorescence polarization;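 active means inhibition above the campaign mean inhibition plus 3 SD, cut at about 35% in these data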;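 further: 0% = GSTO1-1 with DMSO and 100% = wells lacking GSTO1-1 enzyme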
# Target sequence (P78417 whole entry, looked up): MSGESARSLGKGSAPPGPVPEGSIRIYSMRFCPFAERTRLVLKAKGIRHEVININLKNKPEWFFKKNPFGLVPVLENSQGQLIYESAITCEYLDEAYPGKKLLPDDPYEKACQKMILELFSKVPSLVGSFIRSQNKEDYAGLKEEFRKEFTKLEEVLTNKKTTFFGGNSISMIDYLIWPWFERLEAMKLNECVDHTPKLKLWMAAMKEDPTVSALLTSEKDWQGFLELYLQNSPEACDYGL
# PME-1 inh: blocks human protein phosphatase methylesterase 1; Q9Y570; recombinant PME-1, FP-Rh probe fluorescence polarization; inhibition, % at 5.9 µM; 320,000 tested, 0.53% active; AID 2130;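 active means inhibition above the campaign mean of all compounds plus 3 SD, cut at about 26% in these data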;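 further: competitive labeling of PME-1 active site by serine hydrolase directed probe; 0% = PME-1 with DMSO and 100% = wells lacking PME-1 enzyme; inhibitors block probe labeling so polarization falls and inhibition rises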
# Fam108B counter: Fam108B inhibition, counter-screen for RBBP9 inhibitors. recombinant Fam108B, FP-Rh probe fluorescence polarization. inhibition, % at 9.51 µM. 300,000 tested, 0.33% active;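 active means inhibition above the screen mean inhibition plus 3 SD, computed separately per campaign, cut at about 18% in these data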;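 further: inhibitors lower polarization as less probe binds the enzyme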
# Numbers without * were called inactive; · = no result given. An excerpt weighted towards active compounds, which were near 1.8% of everything screened.
SMILES,LYPLA2 inh,LYPLA1 counter,PAD4 FP inh,GSTO1 inh,PME-1 inh,Fam108B counter
Cc1ccn2c(=O)nc(SCC(=O)NCc3ccccc3Cl)nc2c1,-3.3,-0.1,-1.5,6.5,-1.6,-3.4
CCC1(C)Cc2c(sc3nc(NN)n(C)c(=O)c23)CO1 (centres undefined),-3.3,-6.4,-0.2,2.9,36.8*,2.4
CCOC(=O)C1(C)/C(=N/Nc2ccc(S(N)(=O)=O)cc2)C(=O)C(=O)N1c1ccccc1 (centres undefined),-1.9,-3.8,-11.4,8.5,-4.8,0.9
CCN(CC(=O)Nc1c(F)cccc1F)C(=O)CCc1ccc(OC)cc1,-1.6,-1.4,3.2,4.2,41.4*,-1.5
Cc1ccc(NC(=O)CN(C)CC(=O)N(C)Cc2ccccc2)cc1,2.8,-1.1,-1.8,·,5.6,·
Cc1ccc(C2C(C#N)=C(N)Oc3n[nH]c(-c4ccccc4)c32)o1 (centres undefined),-1.2,-1.2,-14.2,45.2*,-1.5,4.7
COc1cc2c(=O)n(CCC(=O)NCC3CCCO3)c(=O)n(CC(=O)Nc3ccc(C)cc3C)c2cc1OC (centres undefined),-3.7,0.3,9.0,2.0,-2.5,-3.8
COc1cc(/C=N/NC(=O)c2ccc3c(c2)OCCO3)c(Br)c(Br)c1O,3.0,3.5,0.7,16.6,44.7*,8.5
CCCCc1c(C)c2ccc(OCC(C)=O)cc2oc1=O,-4.3,-3.2,-3.1,-8.6,-6.4,-0.2
CCCOc1cc(N(CC)CC)ccc1/C=C(/C#N)c1nc2ccc(C)cc2[nH]1,-17.3,-9.0,-11.7,-14.9,14.6,4.4
O=c1ccc(-c2ccccc2)nn1Cc1ccc(Cl)cc1,38.2*,-2.8,-3.4,-3.8,3.8,-3.9
O=C1C(Cl)=C(N2CCCC2)C(=O)N1c1ccc(F)cc1,2.8,1.2,2.8,35.4*,-0.1,-1.8
CCOC(=O)c1ccc2c(c1)C1C=CCC1C(C(=O)OCC)N2 (centres undefined),-2.4,-3.9,-8.3,23.6,7.9,7.2
Cn1cc(C(=O)N/N=C/c2c(O)ccc3ccccc23)ccc1=O,3.5,-2.3,4.6,38.7*,12.6,15.9
CCC(=O)NC(c1ccc(C)cc1)c1cc([N+](=O)[O-])c2cccnc2c1O (centres undefined),1.5,-5.5,24.9*,13.4,8.8,1.8
C=CCn1c(N)c(C(=O)OCCC)c2nc3ccccc3nc21,0.5,-1.8,-11.1,28.8,4.0,0.2
CCn1cc(C(=O)NCCCN2CCCC(C)C2)c(=O)c2cc(S(=O)(=O)N(C)C3CCCCC3)ccc21 (centres undefined),-3.9,-2.1,-1.9,-1.8,52.2*,-6.8
CCOC(=O)C1CCCN(S(=O)(=O)c2ccc3c(c2)CC(C)N3C(=O)C2CC2)C1 (centres undefined),-3.5,5.1,1.2,2.6,4.1,2.3
Cc1c(C(=O)O)cccc1-c1ccc(/C=C2/NC(=O)N(c3ccccc3)C2=O)o1,3.8,2.6,-0.6,6.4,6.9,0.5
CS(=O)(=O)N(CC(=O)N1CCc2ccccc2C1)c1ccccc1Br,5.9,2.2,0.7,-4.2,1.4,0.0
CNC(=S)N/N=C/c1cc(Br)cc(Br)c1O,4.8,4.1,-3.1,10.5,13.0,15.9
CC1=CC2=C(OC1N(C)C)c1cccc3cccc(c13)C2=O (centres undefined),8.1,5.8,17.9*,9.1,24.2,10.3
Oc1ccc(/C=C/c2ccc3ccccc3n2)cc1,0.8,6.1,4.2,-3.1,28.1*,6.1
CCOc1ccc(/C=C2\SC(=S)N(C(C(=O)O)c3ccccc3)C2=O)cc1OC (centres undefined),-0.4,1.6,-3.8,-4.8,35.5*,2.1
CCCN(C(=O)Cc1coc2cc(OC)ccc12)C1CCS(=O)(=O)C1 (centres undefined),·,·,0.6,·,·,·
SMILES,LYPLA2 inh,LYPLA1 counter,PAD4 FP inh,GSTO1 inh,PME-1 inh,Fam108B counter
Cc1ccc(S(=O)(=O)N2CCOCC2)cc1NC(=O)COC(=O)c1cccnc1Cl,4.9,1.6,1.1,11.1,28.8*,3.5
CCC(=O)Nc1nc(C)c(-c2csc(Nc3cccc(O)c3)n2)s1,12.4,4.0,-2.0,1.1,30.1*,16.4
CN(C(=S)Nc1ccc(SC(F)F)cc1)c1ccc(O)cc1,14.5,0.9,11.4,65.7*,5.7,1.6
Cn1c(N/N=C/c2c[nH]c3ccccc23)nc2ccccc21,-0.9,-3.2,-6.4,-18.0,29.6*,3.6
CCOC(=O)c1c2ccc(OCC(=O)NN)cc2n2ccccc12,3.7,4.5,-2.4,40.1*,7.5,2.1
Cc1ccc(OC(=O)c2sc(Cl)nc2C)cc1C,8.9,2.1,3.6,35.5*,-7.2,4.8
CCN1C[C@@H]2[C@@H]3C(=O)N(Cc4ccccc4)C(=O)[C@@H]3[C@](C)(C(=O)OC)N2C1=NC,·,·,-1.2,·,·,·
CCOC(=O)c1[nH]c(C)c(C(=O)N2CCCC(Nc3ccc(C)c(C)c3)C2)c1C (centres undefined),-0.3,-3.3,5.3,5.1,6.0,3.2
O=C1c2cccc3cccc(c23)C(=O)C1(O)O,-7.3,-2.6,2.7,62.8*,2.0,2.2
Cc1ccc(Nc2nnc(-c3ccc(N4CCOCC4)c([N+](=O)[O-])c3)c3ccccc23)cc1,-15.3,-10.7,-0.5,-6.5,48.0*,5.4
Nc1c(O)cccc1C(=O)O,9.8,-0.3,13.2,75.9*,-0.2,1.1
CCS(=O)(=O)c1nc(S(=O)(=O)c2ccc(C)cc2)c(N2CCC(C)CC2)s1,9.8,-4.2,-3.4,-6.8,1.9,2.8
COc1ccc(/C=N/Nc2nc3ccccc3o2)cc1O,-7.6,-2.8,2.4,-4.3,48.1*,0.6
CC1Cc2cc(S(=O)(=O)N3CCN(C)CC3)ccc2N1C(=O)C1CC1 (centres undefined),-6.1,-4.8,-0.9,-2.2,5.2,-2.2
C/C(CCCO)=N/Nc1ccc([N+](=O)[O-])cc1[N+](=O)[O-],12.9,2.5,-10.2,7.3,0.9,-5.2
O=C(/C=C/c1ccco1)N(c1ccccn1)c1ccccn1,-0.1,1.0,5.5,42.1*,-9.7,3.4
COc1cccc(-c2cc(C(=O)N3CCN(C(=O)c4ccco4)CC3)on2)c1,7.6,0.7,-4.8,-0.8,3.5,1.6
Cc1ccc(NC2CCCCC2NS(=O)(=O)c2ccccc2)c(C)c1 (centres undefined),-1.9,-3.9,2.8,-8.3,-0.5,2.9
CCOc1cc(C(c2c(C)[nH][nH]c2=O)c2c(C)[nH][nH]c2=O)ccc1O,4.4,5.3,-11.3,46.0*,1.6,-1.2
COc1ccc(CNc2oc(COc3ccccc3Cl)nc2C#N)cc1,1.4,-5.2,-3.6,35.3*,8.5,-3.1
CCCCCCC(=O)N1CCC(c2nc3c(nnn3Cc3ccccc3Cl)c(=O)[nH]2)CC1,38.5*,6.9,-1.7,-2.8,26.8*,-3.4
COC(=O)c1ccc(-n2c(C)cc(C(=O)COC(=O)C3=COCCO3)c2C)cc1,·,·,3.0,·,·,·
